# Measurements reported in PubChem BioAssay.
# Values joined by “and” are separate entries in the source; they are usually repeats but may differ in a detail not shown here. Identical values can stand only once. Active and inactive are the calls of the source.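 The calls were made as follows, unless noted: active = fluorescence slope after compound addition differing from the mean of all screened samples at 99.7% confidence, in either direction; inactive = the rest.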
# Key:
# [1] = inhibitors of TNFa-induced NFkB p65 translocation, primary screen, imaging, HUVEC, MLSMR starter and 10KST1 sets (AID 438;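 active = inhibition above 20% together with a positive visual image hit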;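 also: compound added about 3h40 before a 20 min TNFalpha stimulation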;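 as to inhibition: signal is the nuclear over cytoplasmic p65 intensity ratio per well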); details: HUVEC TNFa-induced p65 nuclear translocation; cell count: measured here: nuclei count (cytotoxicity indicator), at 2.08 µM; inhibition: at 2 µM, stronger effect = higher value, 0% TNFa-plus-vehicle, 100% no-TNFa wells
# [2] = inhibitors of mutant huntingtin aggregation, primary screen, imaging, exon1htt(103Q)mCFP cells, high-content imaging (AID 483;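 active = visual image review flags a hit and inhibition of aggregation exceeds 20%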;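 also: compound exposure lasted 3 days before fixation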;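 as to nuclei count: percent of the per-plate median nuclei count of sample wells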); details: exon1htt(103Q)mCFP cell line, aggregate imaging, at 2 µM; inhibition of aggregation: stronger effect = higher value; nuclei count: measured here: cell count, toxicity
# [3] = inhibitors of E-selectin induction by TNFa, primary screen, imaging, HUVEC, immunofluorescence, MLSMR starter and 10KST1 sets (AID 487;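 active = visually confirmed hit in the image check and inhibition above 20%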;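 as to inhibition: signal is fraction of cell area covered by stained E-selectin grains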;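 as to nuclei count: 100% = median nuclei count of all wells on the same plate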); details: HUVEC TNFalpha-induced E-selectin immunofluorescence imaging, at 2 µM; inhibition: stronger effect = higher value; nuclei count: measured here: cell number, toxicity
# [4] = DUSP6 inhibitors restoring Erk phosphorylation by chemical complementation, primary imaging in DUSP6-transfected HeLa (AID 609;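 active = compounds giving at least 50% inhibition in the cell-based MKP-3 phosphatase rescue imaging test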;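 as to inhibition: phospho-Erk level distribution per well compared with pooled transfected vehicle control wells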); details: HeLa MKP-3 transfected, phospho-Erk imaging KS statistic, at 10 µM, cells stimulated with TPA for 15 min
# [5] = target: Dual specificity protein phosphatase 6 (Homo sapiens) (UniProt Q16828); experiment: as above; details: HeLa MKP-3 transfected, phospho-Erk imaging KS statistic; at 10 µM; stronger effect = higher value; cells stimulated with TPA for 15 min
# [6] = target: Voltage-gated potassium channel subunit beta-2 (Rattus norvegicus) (UniProt P62483); experiment: KvBeta enzyme negative modulators, primary screen, biochemical, NADPH fluorescence (AID 622;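 active = fluorescence slope higher than the sample average by over 3 SD, cut at about -0.22 in these data, passing the limit was not always enough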;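 also: slope of raw intensity against log time taken from 70 to 1610 s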); details: recombinant KvBeta, 4-cyanobenzaldehyde reduction, at 10 µM, stronger effect = higher value
# [7] = target: Voltage-gated potassium channel subunit beta-2 (Rattus norvegicus) (UniProt P62483); experiment: KvBeta positive modulators, primary screen, biochemical, NADPH fluorescence (AID 623;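 active = NADPH fluorescence slope more negative than the mean of all samples by about 3 SD, 99.7% confidence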;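 also: fluorescence intensity change per second fitted from 20 to 320 s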); details: Recombinant KvBeta, NADPH fluorescence decrease slope, 10 min; at 10 µM; stronger effect = lower value
# [8] = target: Alpha-2C adrenergic receptor (Homo sapiens) (UniProt P18825); experiment: modulators of alpha2C/GIRK thallium flux, primary screen, cell-based, HEK293 alpha2C/GIRK1/2 (AID 624); details: thallium flux BTC fluorescence, at 10 µM, actives lie on both sides;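 also: slope of fluorescence ratio to pre-addition baseline per second over 15 to 24 s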
# [9] = inhibitors of larval lipid processing in zebrafish, primary screen, whole organism, PED6 fluorescence, gall bladder and intestine (AID 686;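 active = a full or partial loss of lipid-probe fluorescence in the fish gall bladder, intestine or both, judged by eye; inactive = no fluorescence loss, or compound toxic to the fish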;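 also: larvae 5 to 7 days old with five fish per well; signal comes from phospholipase A2 cleavage of quenched PED6 carried via bile; overnight exposure to compound and PED6 before scoring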); details: Zebrafish larvae PED6 lipid processing, fluorescence scoring; screened at 20 µM (by protocol)
# [10] = inhibitors of Chlamydomonas gravitaxis, primary screen, whole organism, Chlamydomonas reinhardtii, WT vs cilia-less mutant, absorbance, 96-well (AID 463189;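 active = inhibition at or above 50% relative to wild type and mutant plate controls; inactive = inhibition below 50%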;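 also: 0% = wild type cc124 cells in DMSO and 100% = ciliumless bld1 mutant cells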); details: OD600 absorbance, 2 days, at 10 µM, stronger effect = higher value
# [11] = inhibitors of Sendai virus-induced IRF3 signaling, primary screen, TLR/RLR signaling modifier project, cell-based, Sendai virus stimulus, luciferase, 10K MLSCN set (AID 602276;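 active = inhibition at or above 50% at 10 µM; inactive = inhibition below 50%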;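 also: firefly luciferase from ISG56 promoter only with Renilla not read in this screen; 0% = Sendai virus plus DMSO and 100% = medium plus DMSO without virus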); details: HEK293 RL24 IRF3 luciferase reporter, at 10 µM, stronger effect = higher value
# [12] = inhibitors of poly I:C-induced TLR3 signaling, primary screen, cell-based, poly I:C stimulus, luciferase, 10K MLSCN set (AID 602277;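 active = inhibition of the reporter signal at or above 50%; inactive = inhibition below 50%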); details: HEK293-TLR3 RL24 IRF3 luciferase reporter, at 10 µM, stronger effect = higher value
# [13] = measured here: cell density z-score
# [14] = measured here: nuclear c-Myc green intensity z-score
# [15] = measured here: nuclear pErk red intensity z-score, stronger effect = higher value
# Voltage-gated potassium channel subunit beta-2 (Rattus norvegicus), sequence (P62483 whole entry, looked up): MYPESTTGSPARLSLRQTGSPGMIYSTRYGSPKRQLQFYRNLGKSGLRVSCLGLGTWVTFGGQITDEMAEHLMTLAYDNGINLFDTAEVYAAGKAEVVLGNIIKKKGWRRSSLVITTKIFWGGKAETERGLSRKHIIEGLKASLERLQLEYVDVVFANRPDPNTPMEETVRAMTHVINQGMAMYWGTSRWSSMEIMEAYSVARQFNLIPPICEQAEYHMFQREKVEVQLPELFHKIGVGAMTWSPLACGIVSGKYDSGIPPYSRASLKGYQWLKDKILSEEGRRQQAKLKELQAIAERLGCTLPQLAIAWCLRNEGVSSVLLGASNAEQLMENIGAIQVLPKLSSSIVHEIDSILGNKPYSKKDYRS
# Dual specificity protein phosphatase 6 (Homo sapiens), sequence (Q16828 whole entry, looked up): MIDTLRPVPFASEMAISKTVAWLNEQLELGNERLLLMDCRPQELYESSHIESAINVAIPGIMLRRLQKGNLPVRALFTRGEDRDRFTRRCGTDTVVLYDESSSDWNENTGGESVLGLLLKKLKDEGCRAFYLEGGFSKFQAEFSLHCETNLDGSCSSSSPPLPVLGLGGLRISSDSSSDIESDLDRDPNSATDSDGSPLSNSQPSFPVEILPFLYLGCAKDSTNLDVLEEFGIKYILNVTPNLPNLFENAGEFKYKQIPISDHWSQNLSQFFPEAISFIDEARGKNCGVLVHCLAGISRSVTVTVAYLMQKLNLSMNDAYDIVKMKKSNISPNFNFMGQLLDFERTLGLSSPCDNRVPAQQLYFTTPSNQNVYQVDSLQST
# Alpha-2C adrenergic receptor (Homo sapiens), sequence (P18825 whole entry, looked up): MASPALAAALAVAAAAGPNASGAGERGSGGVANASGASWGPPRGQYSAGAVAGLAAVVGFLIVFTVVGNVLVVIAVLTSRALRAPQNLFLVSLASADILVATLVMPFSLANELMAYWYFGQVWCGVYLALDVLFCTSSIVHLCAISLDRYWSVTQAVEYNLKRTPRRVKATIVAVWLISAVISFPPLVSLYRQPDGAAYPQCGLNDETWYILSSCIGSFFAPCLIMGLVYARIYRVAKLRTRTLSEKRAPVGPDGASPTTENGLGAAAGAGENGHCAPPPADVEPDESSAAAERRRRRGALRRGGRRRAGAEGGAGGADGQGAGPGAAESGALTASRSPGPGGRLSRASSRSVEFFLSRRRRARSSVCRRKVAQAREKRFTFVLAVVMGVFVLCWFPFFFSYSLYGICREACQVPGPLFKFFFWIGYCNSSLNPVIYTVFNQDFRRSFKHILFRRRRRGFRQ
Structure (SMILES),cell count [1],inhibition [1],inhibition of aggregation [2],nuclei count [2],inhibition [3],nuclei count [3],"z-score [4, 13]","z-score [4, 14]","z-score [4, 15]",inhibition [5],fluorescence slope [6],NADPH fluorescence slope [7],slope [8],outcome [9],inhibition [10],inhibition [11],inhibition [12]
CC(=Nc1ccc(C)c(C)c1)C1=C(O)CCC1=O,616,-14.9% (inactive),30.6% (inactive),87.4%,-30.7% (inactive),143%,0.598,-0.724,0.505,4.72% (inactive),-0.423 (inactive),-4.1e-05 (inactive),0.00609 (inactive),inactive,2.51% (inactive),-16.6% (inactive),-35.9% (inactive)
CCOC(=O)C1CCN(c2nc3ccccc3nc2C(C#N)C(=O)OCCOC)CC1 (stereo not given),436,-5.7% (inactive),12.8% (inactive),81%,-67.9% (inactive),120%,0.586,0.396,0.0352,-11.5% (inactive),-0.529 (inactive),2.1e-06 (inactive),0.00561 (inactive),inactive,-22.9% (inactive),13.3% (inactive),3.22% (inactive)
CCC(=O)Oc1ccc(C(CC)C(CC)c2ccc(OC(=O)CC)cc2)cc1 (stereo not given),548,-8% (inactive),-5.4% (inactive),107%,-70.7% (inactive),132%,-1.07,0.0699,1.82,-4.44% (inactive),-0.48 (inactive),1.7e-05 (inactive),0.0054 (inactive),inactive,0.847% (inactive),12.9% (inactive),33.2% (inactive)
COc1ccc2c(c1OC)C(=O)OC2C1c2c(cc3c(c2OC)OCO3)CCN1C (stereo not given),463 and 544,-10.9% (inactive) and 0.8% (inactive),-1% (inactive) and -12.6% (inactive),101% and 94.4%,-43.9% (inactive) and -115% (inactive),132% and 119%,1.55,-0.813,-0.77,5.42% (inactive),-0.541 (inactive) and -0.459 (inactive),7.5e-05 (inactive) and -6e-05 (inactive),0.0053 (inactive) and 0.00526 (inactive),inactive,19.2% (inactive),23.1% (inactive) and 13.1% (inactive),29.1% (inactive) and 24% (inactive)
CCOC(=O)CCC(=O)O[C@H]1[C@H](O[C@@H]2[C@@H](C)[C@H](O[C@H]3C[C@@](C)(OC)[C@@H](O)[C@H](C)O3)[C@@H](C)C(=O)O[C@H](CC)[C@@](C)(O)[C@H](O)[C@@H](C)C(=O)[C@H](C)C[C@@]2(C)O)O[C@H](C)C[C@@H]1N(C)C,569,-5.3% (inactive),0.8% (inactive),105%,-62.2% (inactive),115%,-0.734,-0.933,0.00972,-4.44% (inactive),-0.495 (inactive),-5.4e-05 (inactive),0.0056 (inactive),inactive,64.6% (active),20.3% (inactive),31.3% (inactive)
OCCNC1=NCCN1,552,-6.3% (inactive),28.8% (active),104%,-4.8% (inactive),146%,-0.706,-1.05,0.931,-3.98% (inactive),-0.523 (inactive),-7.4e-05 (inactive),0.00539 (inactive),inactive,-5.29% (inactive),17.3% (inactive),20.3% (inactive)
CC(=O)OCC[N+](C)(C)C,554,-8.9% (inactive),10.6% (inactive),93.8%,-102% (inactive),102%,-0.918,-0.674,-0.99,-0.493% (inactive),-0.431 (inactive),1.1e-05 (inactive),0.0173 (active),inactive,-4.51% (inactive),11.3% (inactive),31.5% (inactive)
CC(=O)OCC(=O)[C@@]1(O)CC[C@H]2[C@@H]3CCC4=CC(=O)CC[C@]4(C)[C@H]3[C@@H](O)C[C@@]21C,652,2.9% (inactive),-9.2% (inactive),82.8%,-99.5% (inactive),121%,-2.38,1.32,1.76,10.2% (inactive),-0.454 (inactive),-5.2e-05 (inactive),0.00445 (inactive),inactive,17.2% (inactive),2.51% (inactive),28.7% (inactive)
Cc1cccc(C)c1NC(=O)C1CCCCN1C (stereo not given),662,-8.2% (inactive),-22% (inactive),108%,-104% (inactive),139%,1.2,-0.238,0.358,3.45% (inactive),-0.488 (inactive),-4.1e-05 (inactive),0.00459 (inactive),inactive,3.16% (inactive),12.7% (inactive),35.5% (inactive)
CO[C@H]1C[C@@H]2CC[C@@H](C)[C@@](O)(O2)C(=O)C(=O)N2CCCC[C@H]2C(=O)O[C@H]([C@H](C)C[C@@H]2CC[C@@H](O)[C@H](OC)C2)CC(=O)[C@H](C)C=C(C)[C@@H](O)[C@@H](OC)C(=O)[C@H](C)C[C@H](C)C=CC=CC=C1C,629,-23.5% (inactive),3.4% (inactive),97%,-63% (inactive),106%,0.947,0.453,0.871,19.2% (inactive),-0.462 (inactive),-3.4e-05 (inactive),0.00536 (inactive),inactive,44.3% (inactive),21.8% (inactive),43.8% (inactive)
CCN(CC)CC#CCOC(=O)C(O)(c1ccccc1)C1CCCCC1 (stereo not given),506,-6.6% (inactive),-15.9% (inactive),97.3%,4.9% (inactive),112%,-0.442,-0.591,0.229,5.42% (inactive),-0.492 (inactive),-7.5e-05 (inactive),0.00459 (inactive),inactive,6.66% (inactive) and 16.9% (inactive),9.64% (inactive),30.4% (inactive)
CC(C)N=c1cc2n(-c3ccc(Cl)cc3)c3ccccc3nc-2cc1Nc1ccc(Cl)cc1,636,-2.8% (inactive),-9.9% (inactive),102%,-163% (inactive),126%,-0.698,-0.296,0.758,-0.493% (inactive),-0.535 (inactive),-1.6e-05 (inactive),0.00125 (inactive),active; weak signal in gallbladder and intestine,157% (active),-7.35% (inactive),33.1% (inactive)
CCCC(=O)O[C@]1(C(=O)CCl)[C@@H](C)C[C@H]2[C@@H]3CCC4=CC(=O)C=C[C@]4(C)[C@@]3(F)C(=O)C[C@@]21C,614,-3.2% (inactive),-2.9% (inactive),63.4%,-61.7% (inactive),120%,0.0825,0.587,-0.866,19.2% (inactive),-0.535 (inactive),-7e-05 (inactive),0.00401 (inactive),inactive,47.7% (inactive),-12.4% (inactive),-5.01% (inactive)
O=C(O)CN(c1ccccc1)C1SC(=O)NC1=O (stereo not given),606,-0.1% (inactive),5.9% (inactive),107%,-50.9% (inactive),140%,-0.0323,-0.911,0.397,16.1% (inactive),-0.506 (inactive),-3.4e-05 (inactive),0.00506 (inactive),inactive,31.8% (inactive),11.9% (inactive),13.7% (inactive)
CC(C)(C)OC(=O)N1CC=C2C(C#N)=C(N)C(C#N)(C#N)[C@H](c3cccnc3)[C@H]2C1,461,-13.5% (inactive),45.1% (active),70.7%,28.8% (inactive),112%,-1.09,-0.413,0.348,-0.624% (inactive),-0.387 (inactive),-4.5e-05 (inactive),0.00436 (inactive),inactive,2.34% (inactive),11.2% (inactive),10.3% (inactive)
CN(C)CCN(Cc1ccccc1)c1ccccn1,526,-10.5% (inactive),18.7% (inactive),98.3%,-31.1% (inactive),109%,-0.393,0.385,-0.67,9.37% (inactive),-0.432 (inactive),-8.6e-05 (inactive),0.00588 (inactive),inactive,49.5% (inactive),11.1% (inactive),33.9% (inactive)
O=C1OC(c2ccc(O)cc2)(c2ccc(O)cc2)c2ccccc21,608,-5% (inactive),4.4% (inactive),77.9%,-50.7% (inactive),116%,2.02,-0.265,-1.6,21.2% (inactive),-0.449 (inactive),-6.8e-05 (inactive),0.00467 (inactive),inactive,-5.48% (inactive),11.5% (inactive),41.9% (inactive)
COc1cc(N2C(=O)CSC23C(=O)Nc2ccccc23)cc(OC)c1OC (stereo not given),512,-13.1% (inactive),-13.9% (inactive),99.6%,-26.2% (inactive),105%,-0.126,-0.03,0.793,1.6e-07% (inactive),-0.342 (inactive),6.8e-06 (inactive),0.00524 (inactive),inactive,24.8% (inactive),2.33% (inactive),10.8% (inactive)
CC(=O)OCC(=O)[C@@]1(OC(C)=O)[C@@H](C)C[C@H]2[C@@H]3C[C@H](F)C4=CC(=O)C=C[C@]4(C)[C@@]3(F)[C@@H](O)C[C@@]21C,659,-5.5% (inactive),-7.2% (inactive),68.3%,-71.2% (inactive),116%,1.64,-1.42,-1.55,29.1% (inactive),-0.482 (inactive),-7.3e-05 (inactive),0.00497 (inactive),inactive,3.31% (inactive),4.93% (inactive),44.4% (inactive)
Cc1oc2cc(O)ccc2c(=O)c1-c1cnn(-c2ccccc2)c1,454,-6.5% (inactive),-9% (inactive),102%,-212% (inactive),120%,-0.098,-0.0689,0.86,-9.91% (inactive),-0.486 (inactive),1.2e-05 (inactive),0.00452 (inactive),inactive,9.82% (inactive),7.89% (inactive),0.114% (inactive)
